USP1 inh: Inhibitors of USP1/UAF1: Primary Screen; Ubiquitin carboxyl-terminal hydrolase 1 (Homo sapiens), O94782; actives 0.23% (n = 390,000); Potency, µM (doses to about 57.1 µM), inactives show at the highest dose activity change, negative = inhibition, actives largely listed as inhibitors; recombinant USP1/UAF1, Ub-Rhodamine cleavage fluorescence; AID 743255, 2014; further: on the % scale 0 is the no-effect control and ±100 the full control effect; nearly all actives have a fitted effect of over 60% in size
Target sequence (O94782 whole entry, looked up): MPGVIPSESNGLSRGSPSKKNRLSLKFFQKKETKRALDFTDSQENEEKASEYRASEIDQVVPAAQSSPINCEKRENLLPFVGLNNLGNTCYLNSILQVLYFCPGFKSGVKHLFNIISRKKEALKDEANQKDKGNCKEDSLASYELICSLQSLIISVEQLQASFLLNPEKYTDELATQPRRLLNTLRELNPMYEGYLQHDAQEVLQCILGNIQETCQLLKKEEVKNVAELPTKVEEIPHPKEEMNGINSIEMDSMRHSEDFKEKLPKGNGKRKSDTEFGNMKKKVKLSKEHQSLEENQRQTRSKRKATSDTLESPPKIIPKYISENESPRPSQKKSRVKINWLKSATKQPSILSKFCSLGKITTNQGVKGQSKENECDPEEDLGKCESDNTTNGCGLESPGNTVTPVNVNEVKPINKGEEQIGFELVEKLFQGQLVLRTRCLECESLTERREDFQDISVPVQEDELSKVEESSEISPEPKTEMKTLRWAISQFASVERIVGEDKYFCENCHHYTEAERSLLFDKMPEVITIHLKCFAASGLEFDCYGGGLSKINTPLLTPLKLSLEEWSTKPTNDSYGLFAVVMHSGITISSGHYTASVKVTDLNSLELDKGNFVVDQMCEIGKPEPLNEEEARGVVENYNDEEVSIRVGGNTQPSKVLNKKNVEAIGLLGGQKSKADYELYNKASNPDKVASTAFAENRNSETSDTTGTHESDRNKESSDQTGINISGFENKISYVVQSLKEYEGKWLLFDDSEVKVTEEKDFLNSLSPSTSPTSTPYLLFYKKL
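USP1/UAF1 complex at 1 nM was preincubated with compound for 15 min at room temperature, then Ub-Rho substrate (150nM final) was added. Fluorescence (480/540 nm) was read kinetically, 6 reads every 60 seconds.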
GLP1R cytotox: qHTS of GLP-1 Receptor Inverse Agonists: Cytotox Screen; HEK293 cAMP-luciferase reporter cells, luminescence, 24 h; Potency, µM (highest dose often 38.3 µM), for the others: top-dose activity change, negative = inhibition, most hits filed as inhibitors; actives 0.13% (n = 410,000);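 further: loss of luciferase light is scored as toxicity; on the % scale 0 is the no-effect control and ±100 the full control effect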
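Luminescence readout: signal drop marks cytotoxicity. Plated cells grew 12 h at 37 °C, 5% CO2, received 23 nL compound for 24 h, then got luciferase reagent, read after 12 min at RT.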
EPAC1 antagonist: qHTS for Antagonist of cAMP-regulated guanine nucleotide exchange factor 3 (EPAC1): primary screen; Rap guanine nucleotide exchange factor 3 (Homo sapiens), O95398; EPAC1 GEF assay, Rap1b-BODIPY-GDP exchange fluorescence; Potency, µM (series often up to 115 µM), inactives show at the highest dose activity change, negative = inhibition, actives largely listed as inhibitors; AID 720709, 2013; actives 0.14% (n = 360,000);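 further: plate controls were vehicle for no effect and positive control for full effect; nearly all actives have a fitted effect of over 50% in size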
EPAC2 agonist: qHTS for Agonist of cAMP-regulated guanine nucleotide exchange factor 4 (EPAC2): primary screen; Rap guanine nucleotide exchange factor 4 (Homo sapiens), Q8WZA2; actives 0.079% (n = 360,000); Potency, µM (top dose mostly 154 µM), inactives show top-dose activation, usual class: activators; EPAC2 activation, biochemical qHTS; response scale: 100% = 6.5 mM cAMP response; further: nearly all actives have a fitted effect of over 50% in size
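Readout is BODIPY fluorescence (480 nm excitation, 540 nm emission), which falls as labeled GDP is exchanged off Rap1B. EPAC2 at 100 nM acted on 250 nM RAP1B-BODIPY-GDP with 50 uM GDP present.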
EPAC1 agonist: qHTS for Agonist of cAMP-regulated guanine nucleotide exchange factor 3 (EPAC1): primary screen; actives 0.073% (n = 360,000); Potency, µM (highest dose often 154 µM), for the others: at the highest dose activation, most hits filed as activators; Rap guanine nucleotide exchange factor 3 (Homo sapiens), O95398; EPAC1 agonist qHTS, biochemical assay; response scale: 100% = response to 6.5 mM cAMP; further: nearly all actives have a fitted effect of over 60% in size
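Fluorescent GDP-exchange assay: 100 nM EPAC1 with 250 nM Rap1B preloaded with BODIPY-GDP and 50 uM GDP; compounds tested as concentration series, 5 min at room temperature, then read every 5 min for 30 min (ex 480/em 540 nm); normalized to 6.5 mM cAMP.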
EPAC2 antagonist: qHTS for Antagonist of cAMP-regulated guanine nucleotide exchange factor 2 (EPAC2): primary screen | actives 0.18% (n = 360,000) | Rap guanine nucleotide exchange factor 4 (Homo sapiens), Q8WZA2 | EPAC2 GEF exchange of Rap1B-BODIPY-GDP, fluorescence | Potency, µM (doses to about 114 µM), for inactives: at the highest dose activity, negative = inhibition, most hits filed as inhibitors | AID 720708, 2013; further: on the % scale 0 is the no-effect control and ±100 the full control effect; nearly all actives have a fitted effect of over 45% in size
The depositor's hits bear a star; ? = inconclusive; · = not tested or not shown; [ ] = remark or other dose. An excerpt weighted towards active compounds, which were near 0.55% of everything screened. The call rests on the fitted dose curve; in most records, active means well fitted curve in the direction sought with a large enough effect; inconclusive means small, poorly fitted or top-dose-only effect, or another doubt; inactive means no such curve, though single readings can be large; an effect the other way counts as inactive or inconclusive. Potency means the concentration at half of the fitted maximal effect.

SMILES	USP1 inh	GLP1R cytotox	EPAC1 antagonist	EPAC2 agonist	EPAC1 agonist	EPAC2 antagonist
O=C(Cc1ccccc1)Nn1c(O)c(/C=C2\C=Nc3ccccc32)sc1=S	31.6µM*	-28.5%	-2.0%	100µM*	89.1µM*	-4.0%
CC(=O)NC(c1cccs1)c1cc(Cl)c2ccccc2c1O (centres undefined)	·	·	-22.8%	12.4%	6.3%	?
Cc1ccc(S(=O)(=O)N2[C@@H](c3ccc(C(C)(C)C)cc3)C(C(=O)O)=CC[C@H]2c2ccc(C(C)C)cc2)cc1	?	?	31.6µM*	-23.4%	-47.7%	39.8µM*
Cc1ccc(N(C)C(=O)CN2C(=O)CCc3cc(S(=O)(=O)N4CCOCC4)ccc32)cc1	-9.7%	-7.1%	·	·	·	·
COc1cccc(-c2nnc3sc(-c4ccccc4)nn23)c1	-12.9%	10.9%	-1.1%	-7.9%	7.1%	8.6%
CSc1cccc(N2CC(C(=O)Nc3cccc(S(=O)(=O)N4CCCC4)c3)CC2=O)c1 (centres undefined)	-20.8%	-23.1%	-4.8%	8.9%	50.1µM*	4.7%
CC(C)c1nn2c(=O)cc(COC(=O)c3cccc(NC(=O)COc4ccc(F)cc4)c3)nc2s1	-25.0%	-7.7%	·	·	·	·
CCOC(=O)C(C)NC(=O)c1c2c(nc3ccccc13)C(=O)N(C1CCCCC1)C2 (centres undefined)	-9.4%	4.9%	·	·	·	·
O=C(O)c1cccc(S(=O)(=O)Nc2ccccc2-c2ccccc2)c1	-15.8%	12.8%	-9.7%	-6.6%	-20.3%	6.6%
COc1cccc2c1C(=O)c1c(O)c3c(c(O)c1C2=O)CC(O)(C(C)=O)CC3OC1CC(N(C)C)C(O)C(C)O1 (centres undefined)	?	-32.7%	27.6%	8.8%	89.1µM*	20.6%
O=C(Nc1ccc(Cl)c(C(F)(F)F)c1)c1nc2ccccc2nc1N1CCCCC1	?	1.7%	·	·	·	·
O=C(N[C@H](Cc1ccc(Cl)cc1)C(=O)O)OCC1c2ccccc2-c2ccccc21	-16.8%	-11.2%	50.1µM*	-13.0%	-22.8%	?
Cc1ccc(SCC(=O)OCC(=O)N(C)CC(=O)Nc2ccc(F)cc2)cc1C	-20.4%	8.3%	-26.3%	3.7%	126µM*	-10.0%
CC1(C)c2ccccc2N(CC(N)=O)C12C=Cc1ccccc1O2 (centres undefined)	-7.2%	-18.9%	-18.2%	-1.1%	-8.3%	17.8µM*
COC(=O)c1c(C)cc(O)cc1O	-28.8%	-1.6%	-14.0%	4.3%	-14.1%	-1.5%
N#Cc1c(Nc2ccccc2)sc(C(=O)c2ccccc2)c1N	-2.4%	10.6%	2.6%	1.0%	3.0%	35.5µM*
Cc1ccc(OCC(=O)Nc2ccc3c(c2)nc(CCNC(=O)c2ccco2)n3C)cc1	-10.1%	-2.8%	·	·	·	·
Cc1ccc(-c2cc(C(F)(F)F)n3ncc(-c4ccc(Cl)cc4)c3n2)cc1	-3.7%	-13.7%	·	·	·	·
Cc1ccc(/C(C#N)=C\c2ccc(N3CCOCC3)o2)cc1	25.1µM*	14.1%	-3.2%	?	10.6%	-0.4%
Cc1cccc(N2CCN(C(=O)C3CCCN(S(=O)(=O)c4ccc5c(c4)oc(=O)n5C)C3)CC2)c1C (centres undefined)	?	-11.2%	·	·	·	·
CCOc1cc(/C=C2\SC(=S)N(Nc3ccccc3)C2=O)ccc1O	-9.3%	-7.5%	?	4.1%	15.9%	-20.5%
CC(=O)N(C(C)=O)N1C(=O)c2cccc3c(N4CCOCC4)ccc(c23)C1=O	-16.6%	9.1%	?	-105.5%	112µM*	38.4%
O=C(N/N=C/c1c(O)n(-c2ccccc2Cl)c(=O)c2ccccc12)C1COc2ccccc2O1 (centres undefined)	-24.9%	4.5%[1.53 µM]	10µM*	-4.6%	14.4%	14.4%
CCOC(=O)c1c(S(=O)(=O)NCC(=O)Nc2cccc(CC)c2)c(C)n(C)c1C	11.8%	-6.2%	·	·	·	·
Cc1ccc(C(=O)N2CCN(c3ccccc3)CC2)cc1S(=O)(=O)N1CCOCC1	5.0%	-0.8%	56.2µM*	2.0%	-7.5%	-5.7%
SMILES	USP1 inh	GLP1R cytotox	EPAC1 antagonist	EPAC2 agonist	EPAC1 agonist	EPAC2 antagonist
Cc1cc(C(=O)Nc2cc(C(C)(C)C)on2)c(C)o1	-10.8%	-12.2%	-16.3%	-0.4%	-9.7%	-18.3%
COc1ccc(OC)c(/C=C2\SC(=S)N(Cc3cccnc3)C2=O)c1	-17.5%	9.3%	3.6%	112µM*	9.3%	9.9%
O=C(O)c1cccc(NC2=C(N3CCOCC3)C(=O)c3ccccc3C2=O)c1	31.6µM*	-0.1%	-14.7%	-1.2%	1.2%	-6.4%
Nc1ccc(N2CCN(c3ncc(C(F)(F)F)cc3Cl)CC2)c(C(F)(F)F)c1	-24.8%	4.4%	·	·	·	·
O=c1c2ccccc2nc(/C=C/c2cccnc2)n1CCc1ccccc1	-5.5%	?	79.4µM*	6.3%	-4.8%	5.4%
O=C(O)CCNc1cc(N2CCN(C(=O)c3ccco3)CC2)c2noc3c2c1C(=O)c1ccccc1-3	14.1µM*	?	?	-3.2%	-4.7%	-22.4%
COc1ccccc1NC(=O)CSc1nc2c(oc3ccccc32)c(=O)n1-c1ccccc1F	-20.3%	-3.6%	·	·	·	·
O=C1S/C(=C\c2ccc(N3CCOCC3)o2)C(=O)N1Cc1c(F)cccc1Cl	3.98µM*	7.6%	16.0%	14.1%	0.6%	15.6%
CC(C)CCn1c(Oc2ccccc2Cl)nc2c1c(=O)n(C)c(=O)n2C	-13.6%	-18.4%	-11.6%	0.2%	0.9%	31.6µM*
Nc1c(S(=O)(=O)O)cc(NC(=O)c2ccccc2)c2c1C(=O)c1ccccc1C2=O	-18.4%	?	?	0.4%	-3.8%	39.8µM*
CCCc1cc2c(cc1N(C)S(=O)(=O)c1ccccc1)OCO2	-7.4%	16.9%	-16.3%	8.7%	10.1%	28.2µM*
O=C(NNC(=O)c1ccc(NC(=O)C2CC2)cc1)c1ccc(F)cc1	-16.0%	-1.4%	-12.0%	-2.1%	7.8%	6.8%
Cc1cc(C)cc(OCC(=O)Nc2nc3c(s2)CC(C(C)(C)C)CC3)c1 (centres undefined)	-12.3%	5.4%	·	·	·	·
CN(C)CCCN(C(=O)COc1ccccc1)c1nc2ccc(F)cc2s1	-2.5%	-34.9%	-0.2%	3.8%	2.4%	-4.0%
CCOC(=O)c1ccc(NC(=O)CCc2c(C)nc3c(c(C)nn3C(C)(C)C)c2C)cc1	-22.2%	-21.5%	·	·	·	·
COc1ccccc1N(C)S(=O)(=O)c1ccc(C(=O)NCc2ccc3c(c2)OCO3)cc1	-15.6%	-3.4%	20.8%	3.9%	-2.6%	-2.1%
